In PubChem BioAssay (NCATS):
Records with an inconclusive call do not appear. Entries that show only a call come without a potency. Activity calls are given as the source filed them. Calls follow the shape of the dose curve; as a rule, active = well fitted inhibition curve with a large enough effect; inconclusive = small, poorly fitted or top-dose-only effect; inactive = flat fitted curve, though single readings scatter.

What follows are molecules tested against Calcium and integrin-binding protein 1 (Homo sapiens) (UniProt Q99828) (assay: Primary qHTS for Identification of Calcium Integrin Binding Protein 1 (CIB1) Competitor (AID 1508620;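 also: GST tagged CIB1 binding a fluorescein labelled alphaIIb integrin peptide tracer; top concentration of the series differs between compounds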)). Conditions: CIB1-GST / FITC-alphaIIb peptide fluorescence polarization; series mostly up to 114 µM.
Calcium and integrin-binding protein 1 (Homo sapiens), sequence (Q99828 whole entry, looked up): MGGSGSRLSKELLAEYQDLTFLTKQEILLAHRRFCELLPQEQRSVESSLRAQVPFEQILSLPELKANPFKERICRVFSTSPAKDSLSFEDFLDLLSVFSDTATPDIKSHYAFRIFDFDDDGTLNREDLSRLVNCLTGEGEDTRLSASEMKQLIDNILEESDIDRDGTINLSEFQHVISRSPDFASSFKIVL
Procedure, shortened: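 CIB1-GST (1 uM final) and compound incubated 15 min at room temperature before adding FITC-alphaIIb peptide tracer (100 nM final). Competition for binding read by fluorescence polarization (ex 480, em 540) after another 15 min at room temperature.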
With `Cc1ccc2nc3sc(C(=O)NCCCN(C)C)cc3cc2c1` the Potency was “inactive”.
In the case of `Cn1c2cc(Br)sc2c2cnn(Cc3ccc(F)cc3F)c(=O)c21`, the Potency is reported as “inactive”.
`CC(C)(C)OC(=O)N1CCN(c2ccc(NCc3ccc(-c4cc(C(F)(F)F)cc(C(F)(F)F)c4)o3)cc2)CC1` was tested, and the Potency was “inactive”.
`c1c[nH]c(C2CCN(c3ncc(-c4ccc5c(c4)OCCCO5)s3)CC2)n1` was tested, and the Potency was “inactive”.
With `FC(F)(F)c1cccc(-c2nc(NCc3ccc(-c4ccnc(C(F)(F)F)c4)cc3)c3ccccc3n2)c1` the Potency was “inactive”.
`CC(C)Oc1cccc(-c2cnc(N3CCC(C(N)=O)CC3)s2)c1` was tested, and the Potency was “inactive”.
For `CS(=O)(=O)c1ccc(C(=O)OCC(=O)N2CCN(Cc3ccccc3)CC2)cc1[N+](=O)[O-]`, the Potency was “inactive”.
In the case of `CCOC(=O)c1ccc(-c2ccc3ncnc(NCc4ccc(C)o4)c3c2)o1`, the Potency is reported as “inactive”.
For `Cc1ccc(-c2nn(CC(=O)N(C)C(C)c3ccco3)c(=O)cc2C)cc1` (centres undefined), the Potency was “inactive”.
`COc1ccnc(NC(=S)N2CCN(c3ncc(C(F)(F)F)cc3Cl)CC2)c1` was tested, and the Potency was “inactive”.
With `COc1ccc(OC)c(-c2nnc3n2N=C(c2ccccc2OC)CS3)c1` the Potency was “inactive”.
With `CC(=O)Nc1sc2c(c1-c1nccs1)CCNC2` the Potency was “inactive”.
For `O=C(Cc1ccc(Cl)c(Cl)c1)Nc1ccc(S(=O)(=O)O)cc1`, the Potency was “inactive”.
With `O=C(O)c1ccc(CSc2nnc(-c3cccc(S(=O)(=O)NC4CCCC4)c3)n2-c2ccc(F)cc2)cc1` the Potency was “inactive”.
In the case of `COc1cccc(NS(=O)(=O)c2ccc(NCc3cccc(OC)c3O)cc2)c1`, the Potency is reported as “inactive”.
For `C[C@H](N)C(=O)Nc1cccc(-c2nn3c(=O)cc(N4CCNCC4)nc3s2)c1`, the Potency was “inactive”.
`COc1ccc(NCc2ccc(O)c3ncccc23)nc1` was tested, and the Potency was “inactive”.
`COc1ccc(OC)c(C2=Nn3c(nnc3-c3ccc(OC)c(OC)c3)SC2)c1` was tested, and the Potency was “inactive”.
In the case of `Cc1ccc(NS(=O)(=O)c2ccccc2C(=O)Nc2nc(-c3ccccc3)cs2)cc1`, the Potency is reported as “inactive”.
In the case of `N#Cc1c(-c2ccco2)no[n+]1[O-]`, the Potency is reported as “inactive”.
In the case of `Cc1cc2c(s1)c1cnn(Cc3ccccc3)c(=O)c1n2C`, the Potency is reported as “inactive”.
In the case of `NC(=O)C1CCN(c2nc(-c3ccc(F)cc3)cs2)CC1`, the Potency is reported as “inactive”.
`CCOc1ccc(C(=O)Oc2ccc(-c3nc4ccccc4[nH]3)cc2)cc1[N+](=O)[O-]` was tested, and the Potency was “inactive”.
In the case of `Fc1cccc(-c2ccc(Nc3nc(-c4ccncc4)nc4ccccc34)cc2F)c1`, the Potency is reported as “inactive”.
For `CN1CCc2sc(NC(=O)Cc3ccccc3)c(C(=O)Nc3ccc(Cl)cc3)c2C1`, the Potency was “inactive”.
`Cc1cc(NS(=O)(=O)c2ccc(NC(=O)Cc3ccc(Cl)cc3Cl)cc2)no1` was tested, and the Potency was “inactive”.
With `c1cncc(-c2ccc3ncnc(NCc4ccc5c(c4)OCO5)c3c2)c1` the Potency was “inactive”.
For `Brc1ccc(-c2csc(N3CCCCC3)n2)cc1`, the Potency was “inactive”.
For `COc1ccc(CNc2ccc(-c3nc4ccccc4[nH]3)cc2)cc1OC`, the Potency was “inactive”.
With `O=C1NS(=O)(=O)c2cscc21` the Potency was “inactive”.
In the case of `CC(C)(C)c1ccc(C[C@H](C(=O)O)N2C(=O)c3ccc(C(=O)O)cc3C2=O)cc1`, the Potency is reported as “inactive”.
`O=C(O)c1ccc2c(c1)C(=O)N([C@H](Cc1cccc3ccccc13)C(=O)O)C2=O` was tested, and the Potency was “inactive”.
In the case of `COc1cc(F)c(S(=O)(=O)N2CCN(S(=O)(=O)c3ccc(N)cc3)CC2)c(F)c1`, the Potency is reported as “inactive”.
For `O=C(CCc1ccccc1)Nc1cccc([S+](=O)([O-])Nc2ccccc2F)c1`, the Potency was “inactive”.
`Cc1cccc(Nc2nc(C#N)nc(NC3CCCC3)n2)c1` was tested, and the Potency was “inactive”.
In the case of `Cc1ccc(C)c(SC2CS(=O)(=O)c3ccccc32)c1` (centres undefined), the Potency is reported as “inactive”.
In the case of `O=C1CCc2cc(S(=O)(=O)Nc3ccncc3)ccc2N1`, the Potency is reported as “inactive”.
`Cc1cc(C)nc(NC(=S)N2CCN(c3cccc(S(C)(=O)=O)c3)CC2)c1` was tested, and the Potency was “inactive”.
In the case of `COc1ccc2oc(NC3=NC(c4[nH]ncc4Cl)C4=C(CCCC4=O)N3)nc2c1` (centres undefined), the Potency is reported as “inactive”.
